Source: PubChem BioAssay AID1159580 (chemical genetic matrix, 2015)
Several values for one entry are separate records, joined by “and”; a condition that tells them apart may be missing. Equal values may be shown once. Out of some 5,500 compounds screened, about 2,000 (36%) were called active. Inconclusive results (about 18%) are left out. Cut-off read from the data, not from the text of the source: active = normalized growth mostly below about 0.91 (no sharp cut-off); inconclusive = no clear call, values can overlap the other calls; inactive = mostly above about 0.92. The list shows a part of the results.

Assay: chemical genetic growth profiling, strain panel (AID 1159580);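 note: tested at 20 µM; growth read once vehicle control cultures reached saturation at 30 °C; 1 = growth at the plate median or of vehicle wells; lower values mean less growth of the strain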
Settings: S. cerevisiae deletion strains, growth OD

Measured: normalized growth

COc1cc(/C=C/C(=O)O)cc(OC)c1OC
inactive: locus YAL021C, strain ccr4, active compounds read low 0.979 | locus YAL026C, strain drs2, active compounds read low 0.999 | locus YAL030W, strain snc1, active compounds read low 0.988 | locus YBL061C, strain skt5, active compounds read low 0.993 | locus YBR009C, strain hhf1, active compounds read low 1.02 | locus YBR021W, strain FUR4, active compounds read low 0.998 | locus YBR023C, strain chs3, active compounds read low 0.993 | locus YBR171W, strain sec66, active compounds read low 1 | locus YBR229C, strain ROT2, active compounds read low 1.01 | locus YBR231C, strain swc5, active compounds read low 0.941 | locus YBR279W, strain paf1, active compounds read low 0.973 | locus YCL011C, strain gbp2, active compounds read low 0.99 | locus YCL016C, strain dcc1, active compounds read low 0.994 | locus YCL029C, strain bik1, active compounds read low 1.01 | locus YCL061C, strain MRC1, active compounds read low 1 | locus YCL069W, strain vba3, active compounds read low 0.992 | locus YCR088W, strain abp1, active compounds read low 0.989 | locus YDL005C, strain med2, active compounds read low 0.979 | locus YDL035C, strain GPR1, active compounds read low 1.01 | locus YDL040C, strain nat1, active compounds read low 0.99 | locus YDL074C, strain BRE1, active compounds read low 1.02 | locus YDL101C, strain DUN1, active compounds read low 1.01 | locus YDL134C, strain PPH21, active compounds read low 1.02 | locus YDL185W, strain tfp1, active compounds read low 1.01 | locus YDL192W, strain arf1, active compounds read low 1.01 | locus YDR001C, strain nth1, active compounds read low 0.985 | locus YDR069C, strain doa4, active compounds read low 0.991 | locus YDR101C, strain arx1, active compounds read low 1.01 | locus YDR137W, strain rgp1, active compounds read low 1 | locus YDR159W, strain sac3, active compounds read low 0.986 | locus YDR162C, strain NBP2, active compounds read low 1.03 | locus YDR195W, strain ref2 0.99 | locus YDR297W, strain sur2, active compounds read low 1 | locus YDR318W, strain mcm21, active compounds read low 1.01 | locus YDR334W, strain swr1, active compounds read low 0.987 | locus YDR335W, strain msn5, active compounds read low 0.987 | locus YDR388W, active compounds read low 1.01 | locus YDR392W, strain spt3, active compounds read low 0.946 | locus YDR502C, strain sam2, active compounds read low 0.991 | locus YEL003W, strain gim4, active compounds read low 0.994 | locus YEL037C, strain rad23, active compounds read low 0.984 | locus YEL061C, strain CIN8 (second series), active compounds read low 0.99 | locus YEL061C, strain CIN8, active compounds read low 1.01 | locus YER015W, strain faa2, active compounds read low 0.975 | locus YER016W, strain bim1, active compounds read low 0.99 | locus YER110C, active compounds read low 1.03 | locus YER111C, strain swi4, active compounds read low 0.984 | locus YER155C, strain BEM2 (second series), active compounds read low 1.01 | locus YER155C, strain BEM2, active compounds read low 1.01 | locus YER167W, strain BCK2, active compounds read low 1.01 | locus YFR010W, strain ubp6, active compounds read low 0.988 | locus YGL078C, strain dbp3, active compounds read low 1.02 | locus YGL086W, strain mad1, active compounds read low 0.997 | locus YGL167C, strain pmr1, active compounds read low 0.982 | locus YGL173C, strain kem1, active compounds read low 0.985 | locus YGL227W, strain vid30, active compounds read low 0.997 | locus YGL240W, strain doc1, active compounds read low 1 | locus YGL248W, strain PDE1, active compounds read low 1.02 | locus YGL253W, strain hxk2, active compounds read low 0.993 | locus YGR078C, strain PAC10, active compounds read low 1.01 | locus YGR135W, strain pre9, active compounds read low 1.02 | locus YGR252W, strain gcn5, active compounds read low 1.02 | locus YHR013C, strain ard1, active compounds read low 0.967 | locus YHR027C, strain rpn1, active compounds read low 1 | locus YHR030C, strain SLT2, active compounds read low 1 and 1.01 | locus YHR079C, strain IRE1 (second series), active compounds read low 1.03 | locus YHR079C, strain IRE1, active compounds read low 1 | locus YHR094C, strain hxt1, active compounds read low 1.02 | locus YHR129C, strain ARP1, active compounds read low 1.01 | locus YHR142W, strain chs7, active compounds read low 0.986 | locus YHR200W, strain rpn10, active compounds read low 1.02 | locus YIL066C, strain RNR3, active compounds read low 1.01 | locus YIL073C, strain SPO22, active compounds read low 1.08 | locus YIL125W, strain kgd1, active compounds read low 1.01 | locus YIR030C, strain dcg1, active compounds read low 1.02 | locus YJL092W, strain hpr5, active compounds read low 0.991 | locus YJL095W, strain BCK1 (second series), active compounds read low 0.994 | locus YJL095W, strain BCK1, active compounds read low 1.01 and 1.03 | locus YJL115W, strain asf1, active compounds read low 0.976 | locus YJL129C, strain trk1, active compounds read low 0.971 | locus YJL134W, strain LCB3, active compounds read low 1 | locus YJL154C, strain vps35, active compounds read low 0.992 | locus YJL164C, strain tpk1, active compounds read low 0.987 | locus YJL166W, strain qcr8, active compounds read low 0.994 | locus YJL168C, strain set2, active compounds read low 1.01 | locus YJL187C, strain SWE1 (second series), active compounds read low 1.01 | locus YJL187C, strain SWE1, active compounds read low 0.991
